Only some compounds are listed: those with a hit (about 6.6% of all), similar ones and a draw of the others.
KB-3-1 tox = KB-3-1 parental cell cytotoxicity; KB-3-1 viability, CellTiter-Glo ATP luminescence, 72 h; Potency, µM (top dose mostly 46.1 µM), hits mostly cytotoxic; 400,000 tested, 1.4% active; AID 1347075; further: on the % scale 0 is the no-effect control and ±100 the full control effect; nearly all actives have a fitted effect of over 60% in size
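Luminescent ATP read-out (CellTiter-Glo) measures survival of drug-naive KB-3-1 cells after 72 h compound exposure at 37 °C. Titration series was screened from lowest to highest concentration, with DMSO vehicle plates as background controls.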
HepG2 viability = HepG2 cytotoxicity, counter-screen for TGF-b inhibitors | 410,000 tested, 0.76% active | Potency, µM (highest dose often 46.1 µM), for the others: at the top dose activity change, negative = cytotoxicity, most hits filed as cytotoxic | HepG2 CAGA-GFP viability, ATP luminescence, 18 h
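HepG2 CAGA-GFP cells (1000/well, DMEM with 1% FBS) received compound, then TGF-beta at 500 pg/mL final, and were incubated 18 hours at 37 degrees C. Viability was read by CellTiter-Glo luminescence. Media-only wells were set as complete cell-killing and DMSO as no toxicity.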
TGFb inhibitor = inhibitors of TGF-b signaling | HepG2 CAGA-GFP TGF-b/SMAD3 reporter, GFP fluorescence, 18 h; TGF-beta stimulated, 500 pg/mL final | Potency, µM (doses to about 46.1 µM), without a hit: at the top dose activity, negative = inhibition, actives largely listed as inhibitors | 410,000 tested, 1.2% active | AID 588855; further: on the % scale 0 is the no-effect control and ±100 the full control effect; nearly all actives have a fitted effect of over 65% in size
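HEPG2 CAGA-GFP reporter cells (1000/well, DMEM with 1% FBS) received compounds, then recombinant TGF-beta at 500 pg/mL final for 18 hours at 37 degrees C. Per-cell GFP summed per well was normalised to unstimulated and stimulated DMSO controls before curve fitting.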
KB-V1 cytotox = KB-V1 MDR subline cytotoxicity | AID 1347076 | Potency, µM (top dose mostly 46.1 µM), actives largely listed as cytotoxic | 400,000 tested, 3.4% active | KB-V1 MDR cells viability, CellTiter-Glo, 72 h; further: on the % scale 0 is the no-effect control and ±100 the full control effect; nearly all actives have a fitted effect of over 60% in size
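Luminescent ATP read-out (CellTiter-Glo, 10 min) measures survival of drug-selected KB-V1 MDR cells after 72 h, 37 degrees C compound exposure. Medium: phenol-red-free DMEM, 10% FBS. Values from fitted concentration-response curves.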
HT1080 IDH1KD tx = toxicity to HT-1080 IDH1 knockdown cells (counter line); HT-1080 IDH1 knockdown viability, ATP luminescence, 48 h; Potency, µM (titrated, usually from 46.1 µM), for inactives: top-dose activity, negative = toxicity, actives largely listed as cytotoxic; 360,000 tested, 2% active;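 further: 0% = DMSO wells and -100% = cell-free medium wells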
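Knockdown cells (IDH1KD HT-1080) received compounds 2 h after plating at 750 cells/well and were kept 48 h at 37 °C in 5% FBS RPMI. A CellTiter-Glo luminescence read gave % activity for curve fitting.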
HT1080NT lethal = kills 2HG-producing HT-1080-NT fibrosarcoma cells; 360,000 tested, 1.6% active; Potency, µM (titrated, usually from 46.1 µM), inactives show at the top dose activity, negative = less viability, most hits filed as cytotoxic; HT-1080-NT fibrosarcoma viability, CellTiter-Glo ATP luminescence, 48 h; AID 686970;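 further: NT is the 2HG producing partner of a matched IDH1 knockdown line; 0% = DMSO-treated cells and -100% = media-only wells without cells; nearly all actives have a fitted effect of over 55% in size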
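Luminescent CellTiter-Glo readout after 48 hours of compound exposure at 37 degrees C defined viability of HT-1080-NT cells. Activity was normalized to DMSO wells and cell-free media wells; concentration-response curves were fitted and assigned curve classes.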
* = called active by the depositor. The call rests on the fitted dose curve; in most records, active means well fitted curve in the direction sought with a large enough effect; inconclusive means small, poorly fitted or top-dose-only effect, or another doubt; inactive means no such curve, though single readings can be large; an effect the other way counts as inactive or inconclusive. Potency means the concentration at half of the fitted maximal effect.

`COc1ccc(C2=NOC(C(=O)NCc3ccc(F)cc3)C2)cc1` (stereo not drawn) gave KB-3-1 tox 7.31µM*, HepG2 viability -11.2%, TGFb inhibitor -4.6%, KB-V1 cytotox 14.6µM*, HT1080 IDH1KD tx inconclusive and HT1080NT lethal inconclusive.
For Nc1sc(Cc2ccccc2)cc1C(=O)c1c(-c2ccccc2)[nH]c2ccccc12 the results were KB-3-1 tox 5.8µM*, KB-V1 cytotox 13µM*, HT1080 IDH1KD tx 4.61µM* and HT1080NT lethal 7.31µM*.
For Cc1n[nH]c(C)c1N=Nc1ccc(Br)cc1 the results were KB-3-1 tox 16.4µM*, HepG2 viability -22.8%, TGFb inhibitor inconclusive, KB-V1 cytotox inconclusive, HT1080 IDH1KD tx inconclusive and HT1080NT lethal -24.6%.
C=C(c1ccc2ccccc2n1)c1cccs1 was read as KB-3-1 tox 11.6µM*, HepG2 viability -1.8%, TGFb inhibitor -2.2% and KB-V1 cytotox inactive.
`CCN(CC)C(=O)[C@H]1C[C@H](CC(=O)NCCCn2ccnc2)C(=O)N2CCc3c([nH]c4cc(CCC(=O)N(C)C)ccc34)[C@]12C` gave KB-3-1 tox inactive, HepG2 viability -29.8%, TGFb inhibitor -1.0%, KB-V1 cytotox inactive, HT1080 IDH1KD tx -0.1% and HT1080NT lethal 0.5%.
Screening Cc1ccc(NC(=O)c2ccc([N+](=O)[O-])o2)cc1C returned KB-3-1 tox 18.4µM*, HepG2 viability -38.8%, TGFb inhibitor inconclusive, KB-V1 cytotox inactive, HT1080 IDH1KD tx 13µM* and HT1080NT lethal 25.9µM*.
For CCN(CC(=O)Nc1c(F)cccc1F)C(=O)C1CCN(c2ncnc3sc(C)c(C)c23)CC1 the results were KB-3-1 tox inactive, HepG2 viability 2.9%, TGFb inhibitor -5.3%, KB-V1 cytotox 13µM*, HT1080 IDH1KD tx -10.7% and HT1080NT lethal -13.6%.
Screening CN1CCOC(=O)/C1=N/Nc1cc(Cl)ccc1Cl returned KB-3-1 tox inactive, HepG2 viability 1.2%, TGFb inhibitor 7.1%, KB-V1 cytotox inactive, HT1080 IDH1KD tx 20.6µM* and HT1080NT lethal inconclusive.
Screening CCOc1ccc(S(=O)(=O)n2cc(-c3ccc(F)cc3)c(N)n2)cc1 returned KB-3-1 tox inactive, HepG2 viability -3.4%, TGFb inhibitor -8.1%, KB-V1 cytotox 16.4µM*, HT1080 IDH1KD tx inconclusive and HT1080NT lethal 1.0%.
Cc1cc2n(c(=O)c1C#N)CCCN2c1cccc(Cl)c1 was read as KB-3-1 tox inactive, HepG2 viability 1.4%, TGFb inhibitor 22.7%, KB-V1 cytotox 13µM*, HT1080 IDH1KD tx 10.6% and HT1080NT lethal 8.8%.
`CCOc1cc(/C=N/Nc2nc(C)cc(=O)[nH]2)ccc1O` gave KB-3-1 tox inactive, HepG2 viability -0.8%, TGFb inhibitor 66.8%, KB-V1 cytotox inactive, HT1080 IDH1KD tx 9.7% and HT1080NT lethal 22.5%.
Screening Cc1ccc2c(CN3CCCCC3)cc(=O)oc2c1C returned KB-3-1 tox inactive, HepG2 viability -28.2%, TGFb inhibitor -7.5%, KB-V1 cytotox inactive, HT1080 IDH1KD tx -0.2% and HT1080NT lethal 3.6%.
O=C(Nc1ccc(Cl)cc1)c1ccc(OCC2CCCO2)cc1 (stereo not drawn) was read as KB-3-1 tox inconclusive, HepG2 viability -13.7%, TGFb inhibitor -8.3%, KB-V1 cytotox 13µM*, HT1080 IDH1KD tx 0.2% and HT1080NT lethal -12.1%.
Cc1cc(C(=O)CN2C(=O)NC3(CCCCC3C)C2=O)c(C)n1Cc1cccs1 (stereo not drawn) was read as KB-3-1 tox inactive, HepG2 viability -0.8%, TGFb inhibitor -6.4%, KB-V1 cytotox 23.1µM*, HT1080 IDH1KD tx -3.7% and HT1080NT lethal -4.3%.
`COc1ccc(Br)cc1CNC(=O)C1CCN(c2nnc(-n3cccc3CNc3ccc(C)cc3)s2)CC1` gave HepG2 viability -18.2%.
Nc1cc(=O)[nH]c2c1CCC2 was read as KB-3-1 tox inconclusive, HepG2 viability -21.1%, TGFb inhibitor -1.0% and KB-V1 cytotox inactive.
`O=C(N/C(=C/c1ccc(Cl)cc1)c1nc2ccccc2[nH]1)c1ccco1` gave KB-3-1 tox inactive, HepG2 viability -11.8%, TGFb inhibitor inconclusive, KB-V1 cytotox 11.6µM*, HT1080 IDH1KD tx 5.2% and HT1080NT lethal 0.8%.
Screening COc1ncccc1-c1ccc2nncn2c1 returned KB-3-1 tox inactive, HepG2 viability 4.6%, TGFb inhibitor 15.2%, KB-V1 cytotox inconclusive, HT1080 IDH1KD tx 5.7% and HT1080NT lethal 14.5%.
COc1cccc(/C=N/Nc2nccnc2Cl)c1O was read as KB-3-1 tox inconclusive, HepG2 viability 11.2µM*, TGFb inhibitor -29.4%, KB-V1 cytotox inactive, HT1080 IDH1KD tx inconclusive and HT1080NT lethal inconclusive.
For Cc1ccc(C(=O)/C=C/c2ccccc2[N+](=O)[O-])cc1 the results were KB-3-1 tox inactive, HepG2 viability -33.3%, TGFb inhibitor inconclusive, KB-V1 cytotox inactive, HT1080 IDH1KD tx inconclusive and HT1080NT lethal inconclusive.
`Cc1ccc(NC(=O)c2nnn(CC(=O)Nc3ccc(C)c(Cl)c3)c2N)c(C)c1` gave HepG2 viability -2.4% and TGFb inhibitor -5.4%.
`O=C(CSc1cn(CC(=O)N2CCCCC2)c2ccccc12)Nc1ccccc1` gave KB-3-1 tox inactive, HepG2 viability -8.7%, TGFb inhibitor -9.6% and KB-V1 cytotox inactive.
For CC(=O)NC(CCc1ccc(Cl)c(Cl)c1)c1cccc(O)c(=O)c1 (stereo not drawn) the results were KB-3-1 tox inconclusive, HepG2 viability -14.0%, TGFb inhibitor -18.6%, KB-V1 cytotox 8.2µM*, HT1080 IDH1KD tx inconclusive and HT1080NT lethal inconclusive.
`S=C(NCCSCc1c(Cl)cccc1Cl)Nc1ccccc1` gave KB-3-1 tox inconclusive, HepG2 viability -78.1%, TGFb inhibitor inconclusive, KB-V1 cytotox 20.6µM*, HT1080 IDH1KD tx -3.4% and HT1080NT lethal -6.5%.
Screening Cc1cc(NCCCn2ccnc2)n2ncc(-c3ccc(Cl)cc3)c2n1 returned KB-3-1 tox inactive, HepG2 viability -50.8%, TGFb inhibitor inconclusive, KB-V1 cytotox inactive, HT1080 IDH1KD tx 11.2µM* and HT1080NT lethal 11.2µM*.
For Cc1nc2c(-c3ccc(Cl)cc3)c(C)[nH]n2c(=O)c1Cc1ccccc1 the results were KB-3-1 tox inactive, HepG2 viability 10µM*, TGFb inhibitor 11.2µM*, KB-V1 cytotox inconclusive, HT1080 IDH1KD tx inconclusive and HT1080NT lethal inconclusive.

Screening data (PubChem)
